Results on 89 sequences are retold here after the supplement of paper PMC11417369.

Over roughly 25,000 sequences, “ln(normalized median fluorescence intensity)” has its median near 9.3; the highest 2% begin near 10. Shown is part of a subset that was picked to be rich in the highest values.

The experiment deals with PF3D7_0420300 AP2 domain 1 (GST-tagged). Nature of the experiment: gcPBM binding intensity (ln(normalized median fluorescence intensity)); higher = stronger DNA binding. An outline of the steps: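 Alexa488 anti-GST antibody, scanned at 488 nm, detected GST-tagged P. falciparum DNA-binding domains that had been expressed in E. coli and incubated for 1 h on an Agilent 4 × 180k array. The array carried primer-extended double-stranded 36-bp intergenic genomic probes and negative controls. Binding intensity is the highest Masliner-normalised natural-log median intensity across replicate spots of either orientation of each probe.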
Take “TTTTTTTTTGTTTACACACACAAAATATTATATGTA [CACACA_site2470]”: the “gcPBM binding intensity (ln)” value worked out at 9.66.
In the case of “AATATATAAGCTGTTCTATTCAAGAATTATATCTTA [CACACA_negctrl_site270]” it was 9.06.
Under “CATACACCCAGACACACACACATATATATATATATA [CACACA_site634]” stands 9.94; under “CATACACAGAAACACACACACATATATATATATATA [CACACA_site4519]”, 9.79; under TATATATATATAATAGTGCATAAATAAATATATAAA, 9.28.
Under “TAATATAACAAAAAAATAAAATAAAATAAAAAATAA [CACACA_negctrl_site109]” stands 9.35.
Consider TAGTGATATAATTATGTGCACTTAATACAGGTCGAT, for which the “gcPBM binding intensity (ln)” value was 9.42.
In the case of “ATTATTACACAACGTTGTACATTTCAATATTTTTAT [XGTACX_site5096]”, the “gcPBM binding intensity (ln)” value is 9.52.
Under “ATTATACACGCGCGCACACACAACAAAAAAAAAAAA [CACACA_site7630]” stands 9.69; under “AATATAAAAAATAATACACACACATGGCGACAAAAT [CACACA_site8765]”, 10.2.
Under “AGAAAGAAAGAATACACACACACATATATAAATATC [CACACA_site7716]” stands 10.2; under “TTTCCCATAGGAAAAACACACATATATTATATATAA [CACACA_site1981]”, 9.12; under “TATAATAAATCAAATGCACACACACTAATAAAAAAA [CACACA_site7937]”, 10.1.
In the case of “ATAATATATAAACACACACACATATATAAATACATT [CACACA_site4466]” it was 10.1.
As to “GTTAATATACATAAACGTACAGAATTATTATGAGTT [XGTACX_site5185]”, the “gcPBM binding intensity (ln)” value is 9.13.
Under “TATATATATTTATACACACACATATATTTATATATT [CACACA_site484]” stands 9.7; under “ATTGGGTTCATCAGCACACACAACATCATGTAATAA [CACACA_site5093]”, 9.5.
Under “GTTTGTATGTCCAAATGTACATATGATTTTATGAAA [XGTACX_site6595]” stands 9.2; under “TGTATTAATAAAAATACACACATCATATTATAGAAA [CACACA_site7629]”, 9.49; under “TATATATATAAATACACACACACCCTAAAAATATAT [CACACA_site4970]”, 10.1.
In the case of “CACAATGGTTTATATACACACTGTTGCAAATTCTTC [CACACA_site5659]” it was 9.45; in that of “TATATATATAAACACACACACACACCCAAGCGTAGC [CACACA_site4210]”, 10.1.
Consider “AAGTGTCAAAGTTACACACACAAACTTGTCATTTTT [CACACA_site837]”, for which the “gcPBM binding intensity (ln)” value amounted to 9.75.
Under “AAAACATACATATATACACACATATATATATATATA [CACACA_site1852]” stands 9.57; under “TATACGTATACCTATACACACATATATATATATATA [CACACA_site1273]”, 9.49.
As for “AAAATACACGCATACACACACACACCGACACATATA [CACACA_site4523]”, the “gcPBM binding intensity (ln)” value was 10.2.
Take “ATAAAAAAAGGACACACACACATATATATATATATA [CACACA_site5662]”: the “gcPBM binding intensity (ln)” value is 9.93.
In the case of “TAATTTATAACACGCGCACACATATATATATAGTAA [CACACA_site121]” it was 9.57; in that of “AAAAAAAAAAGACACACACACACACGGAGATATATA [CACACA_site6216]”, 10.3; in that of “AGTATACATATATATACACACACACCGATATATATA [CACACA_site8357]”, 10.1.
In the case of “AACAAAATTGAAGGAACACACATACAGATATATATA [CACACA_site4264]” it was 9.81; in that of “TACCAAAATAGACACACACACAAAATATGTAAATAT [CACACA_site6963]”, 10.2.
In the case of “AAAAAAAAAAAACACACACACAATAGTATATAAATC [CACACA_site956]” it was 10.3; in that of “ATATAAATAATATAAATACACACTAAAAAAAATATA [CACACA_site542]”, 9.69.
Regarding “CTATTTCATAAACACACACACACAAACAAACATATA [CACACA_site8234]”, the “gcPBM binding intensity (ln)” value was found to be 10.4.
Under “TTTCATTTCACAGACACACACACACCCTATATTTCC [CACACA_site3906]” stands 10.2; under “ATATATATATATTACACACACACAAAAAAAATAAAG [CACACA_site118]”, 10.4.
As to GTAATAAGAATTATAGTGCAATGTAATACATTTATA, the “gcPBM binding intensity (ln)” value is 9.23.
Under “TCACCATATAAACGTGCACACTACAAAAATATATAA [CACACA_site5413]” stands 9.26.
In the case of “CAAAAATAAAAGAAATGTACAAAAAATAATAAAAAA [XGTACX_site6597]” it was 9.43.
Under TGATATTTTTCCATAGTGCAAAATATAGTAATGTAT stands 9.11; under “ACATATACAAAACACACACACAACGTTTTAATAAAT [CACACA_site1979]”, 10.1; under “AAATATATACTACCGATGCACTAAATATAAACACAT [GTGCAC_site9777]”, 9.67.
On to “ATTATATTATATTATACATGCATAATATTATATAAA [TGCATGCA_site647]”, for which the “gcPBM binding intensity (ln)” value was found to be 9.17.
Under “CATATTTGTGGACACACACACATATTTATATATATA [CACACA_site5887]” stands 9.75; under “CCTCATATTATAGACACACACAAAAAAAATAAAAAA [CACACA_site180]”, 9.74; under “AGTAACTAATTAAATGCATGTCGATATATATTATAT [TGCATGCA_site1038]”, 9.35.
For “AAAAAAAAAAAACACACACACAAATACAAATACATA [CACACA_site415]”, the “gcPBM binding intensity (ln)” value came to 10.2.
Under “TATAAGAAAAATAACACACACATAAACATATATACA [CACACA_site2785]” stands 10.2; under “AATGTACACCCACCCACACACAAACAAATATATATA [CACACA_site5521]”, 10.2; under “CCCACAGACGGACACACACACACATATATATATATA [CACACA_site4352]”, 10.1.
Under “TATATACATAAACACACACACACATATATATATATA [CACACA_site8707]” stands 10.1; under “TAGTTATCACATTGCACACACATTTCCTTTTACATT [CACACA_site7589]”, 10; under “ATTTTTTTCATAGACACACACAATATATCTGTTTCC [CACACA_site3023]”, 9.83.
Under “TAAAGTATTACAACCACACACACACCGATATATTAT [CACACA_site9382]” stands 9.99.
Turning to “CGCGCACCCAGACACACACACACACCCATATATATA [CACACA_site2203]”, the “gcPBM binding intensity (ln)” value came out at 10.2.
As for “TATCATTTCATATCAAGTACAAACATTTTACATATA [XGTACX_site5307]”, the “gcPBM binding intensity (ln)” value turned out to be 9.12.
With “TATAAACATTATAAATGTACAAATATATATATATAT [XGTACX_site3218]”, the “gcPBM binding intensity (ln)” value is 9.28.
Under “TATATATGTATCATTACACACATGTATACTTATTTG [CACACA_site4138]” stands 9.71.
Under “CATATATACTCATACACACACACACCGACACAGACA [CACACA_site5026]” stands 10.1.
In the case of “GATATTAAAATATGTAGTACACATATTATATCATAT [XGTACX_site4167]” it was 9.18.
In the case of “AAGATAAAATAATAAAGTACACATATAAATTGAAAA [XGTACX_site2113]”, the “gcPBM binding intensity (ln)” value was 9.42.
In the case of “TAATATTTTATTTTTGTTGTGGATCCAAAAAAAAAA [CACACA_negctrl_site846]” it was 8.76; in that of “ATATTCATGTTGATATGTACTTATTCTATATTGAAT [XGTACX_site8347]”, 9.28.
Turning to “TTATACTTTGGGTGGTGTACTATATTATGCTTATAA [XGTACX_site1106]”, the “gcPBM binding intensity (ln)” value was 9.51.
Regarding “ATAAATAAAGGACACACACACACACTAATAAAAAAA [CACACA_site8840]”, the “gcPBM binding intensity (ln)” value was 10.3.
Under “AAAAAAAAAAAAAACACACACACAAATACAAATACA [CACACA_site414]” stands 10.1.
As for “CAAATACATGGACACACACACATATACAGATATATA [CACACA_site5854]”, the “gcPBM binding intensity (ln)” value was 10.
Under “GAGAGTAAAACAAATATACACACCATAAAGTTATAA [CACACA_site1686]” stands 9.49.
As for “TATATATATAAATACACACACACACCCCAAAGCGTA [CACACA_site4211]”, the “gcPBM binding intensity (ln)” value was 10.1.
Under “AACTTGTATTTATACACACACACACTGTCTTTTTTT [CACACA_site7009]” stands 10.3.
Under “TGTAGTCTGGAGAAAAGTACATAGTATCTGGTAGCT [XGTACX_site2031]” stands 9.32; under “TATATATATATATATACACACATATATATAAATATA [CACACA_site2035]”, 9.2; under “AAAAAAAAAAAACATACACACACATATATATATATA [CACACA_site8452]”, 9.9.
In the case of “GGTACATACAAACACACACACAAAAAAAAAAAAATA [CACACA_site1577]” it was 9.91; in that of “GGGAGAAATTTATACATACACACATATATATATTAT [CACACA_site4039]”, 9.62.
Consider “TATTTATGTATATGCTGTACGCATTTGTGAAACATA [XGTACX_site4688]”, for which the “gcPBM binding intensity (ln)” value amounted to 9.06.
In the case of “AATACAGACAGACACACACACAAAATAAAATACAAA [CACACA_site245]” it was 10.1; in that of “TTAATTATATTATGCACACACAATTGGAAAAAAAAT [CACACA_site1958]”, 9.64.
Consider “TTTATTTTATCATTTGCACACGCACGCCCACATAAA [CACACA_site353]”, for which the “gcPBM binding intensity (ln)” value came to 9.4.
With “CAAGCACACGGACACACACACACACGCGCACGCACA [CACACA_site6307]”, the “gcPBM binding intensity (ln)” value worked out at 10.2.
Under “AACTTTTAGAAGAACACACACATATAGATTATGACC [CACACA_site6256]” stands 9.86; under “AATATATAGCTAAAAACACACAAATATATACGCATA [CACACA_site3608]”, 9.69.
Under “AAAAAACAAAAACACACACACACATATATATATATA [CACACA_site3654]” stands 10.2.
For “AAAAGATAATTATGCACACACACACCCAGACACAAC [CACACA_site5428]”, the “gcPBM binding intensity (ln)” value turned out to be 10.1.
In the case of “AAAAAAAAATATCACACACACATAAATATAAACCAA [CACACA_site2279]” it was 10.1; in that of “ATATATGTAATAAATAGTACACACACACATATATAT [XGTACX_site2817]”, 10.3; in that of “TATATACAGAAACACACACACACATATATATATATA [CACACA_site2247]”, 10.1.
In the case of “TATAAGCTTTCAATGTGTACATATTATTTTATTATT [XGTACX_site3988]” it was 9.44.
